Data taken from the supplement of paper PMC4840960.
± gives the standard deviation of the averaged measurements.

How the values were obtained:
[1] = system: E18 rat cortical neuron-glia co-culture; assay: fiber score / MBP score (myelination specific beyond OL differentiation) (ratio); higher = more myelination-specific MBP alignment; details: treatment time: 8 days (DIV5-DIV13)
Method in brief: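 The measure is the ratio of fiber score to MBP score, where fiber score is continuous MBP fiber length per Olig2+ nucleus and MBP score is thresholded MBP area × intensity per Olig2+ nucleus. Primary E18 rat cortical co-cultures received library compounds at 1 or 5 µM in myelination medium from DIV5 to DIV13, then were fixed in 4 % paraformaldehyde and stained for MBP, Olig2 and DAPI before analysis of four 10X fields per well in duplicate wells.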

[2] = system: E18 rat cortical neuron-glia co-culture; assay: myelination (MBP fiber length per Olig2+ nucleus), % of 1 µM DAPT response (DMSO = 0) (% of DAPT); higher = more myelination, active = 50 or more; details: treatment time: 8 days (DIV5-DIV13)
Method in brief: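 The myelination value was the continuous straight MBP fiber length per Olig2+ nucleus, scaled between 0.1 % DMSO (0) and a 1 µM positive control (100). It was measured in primary E18 rat cortical co-cultures treated with library compounds at 1 or 5 µM in myelination medium from DIV5 through DIV13. Cells were fixed in 4 % paraformaldehyde and stained for MBP, Olig2 and DAPI, and four 10X fields per well were imaged in duplicate wells.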

Compound | fiber score / MBP score ([1]; 1 µM) | fiber score / MBP score ([1]; 5 µM) | myelination ([2]; 1 µM) | myelination ([2]; 5 µM)
COc1ccc(Cl)cc1C(=O)NCCc1ccc(S(=O)(=O)NC(=O)NC2CCCCC2)cc1 [Glyburide] | 1.07 | 0.835 | 1.49 (inactive) | -10.7 (inactive)
CCn1cc(C(=O)O)c(=O)c2ccc(C)nc21 [Nalidixic Acid] | 0.966 | 0.797 | -2.25 (inactive) | -7.26 (inactive)
C[C@]12CCC(=O)C=C1CC[C@@H]1[C@@H]2CC[C@@]2(C)[C@H]1CC[C@]2(O)C(=O)CO [Cortodoxone] | 0.514 | 0.781 | -16.7 (inactive) | -9 (inactive)
O=C(O)Cc1ccccc1Nc1c(Cl)cccc1Cl [Diclofenac] | 0.824 | 0.883 | -25.4 (inactive) | -15.6 (inactive)
CN(C)CCOC(c1ccccc1)c1ccccc1 [Diphenhydramine] | 0.668 | 0.525 | -12.1 (inactive) | -17.4 (inactive)
CCOC(=O)[C@H](CCc1ccccc1)N[C@@H](C)C(=O)N1Cc2ccccc2C[C@H]1C(=O)O [Quinapril] | 0.878 | 0.825 | -0.422 (inactive) | -6.78 (inactive)
Cc1cnc(NC(=O)C2=C(O)c3ccccc3S(=O)(=O)N2C)s1 [Meloxicam] | 0.958 | 1 | -0.993 (inactive) | 3.06 (inactive)
Cc1nc(=O)c2cc(CN(C)c3ccc(C(=O)N[C@@H](CCC(=O)O)C(=O)O)s3)ccc2[nH]1 [Raltitrexed] | 1.33 | 1.67 | 177 | 591 (active)
CNCCCN1c2ccccc2CCc2ccccc21 [Desipramine] | 0.74 | 0.549 | -14.9 (inactive) | -13.3 (inactive)
CN1CCCC(n2nc(Cc3ccc(Cl)cc3)c3ccccc3c2=O)CC1 (stereo not given) [Azelastine] | 0.861 | 0.855 | -2.34 (inactive) | -2.84 (inactive)
CC(C)Cc1ccc(C(C)C(=O)O)cc1 (stereo not given) [Ibuprofen] | 0.67 | 0.833 | -7.57 (inactive) | -2.85 (inactive)
Nc1cc(N2CCCCC2)nc(N)[n+]1[O-] [Minoxidil] | 0.696 | 0.658 | -26.1 (inactive) | -24.5 (inactive)
CC(C)(C(=O)c1cccnc1)c1cccnc1 [Metyrapone] | 0.588 | 0.894 | -19.7 (inactive) | -9.03 (inactive)
CN[C@H]1CC[C@@H](c2ccc(Cl)c(Cl)c2)c2ccccc21 [Sertraline] | 0.689 ± 0.18 | 3.18 | -5.38 (inactive) | -24.9 (inactive)
O=C(O)CCc1nc(-c2ccccc2)c(-c2ccccc2)o1 [Oxaprozin] | 0.677 | 0.752 | -17 (inactive) | -14 (inactive)
O=c1n(CCCN2CCN(c3cccc(Cl)c3)CC2)nc2ccccn12 [Trazodone] | 0.819 | 0.5 | -42.9 (inactive) | -62.2 (inactive)
Nc1ccc(O)c(C(=O)O)c1 [Mesalamine] | 0.748 | 0.63 | -20.4 (inactive) | -28.3 (inactive)
Clc1ccccc1CN1CCc2sccc2C1 [Ticlopidine] | 0.477 | 0.662 | -18.3 (inactive) | -14.2 (inactive)
c1cnc(N2CCN(Cc3ccc4c(c3)OCO4)CC2)nc1 [Piribedil] | 0.774 | 0.712 | -24.5 (inactive) | -35.6 (inactive)
COc1ccc(CCN(C)CCCC(C#N)(c2ccc(OC)c(OC)c2)C(C)C)cc1OC (stereo not given) [Verapamil] | 0.856 | 0.533 | -27.2 (inactive) | -53.6 (inactive)
Oc1ncnc2[nH]ncc12 [Allopurinol] | 1.01 | 0.903 | 6.93 (inactive) | -0.27 (inactive)
O=C1CC2(CCCC2)CC(=O)N1CCCCN1CCN(c2ncccn2)CC1 [Buspirone] | 0.713 | 0.313 | -14.9 (inactive) | -34 (inactive)
C[C@]12C=CC(=O)C=C1CC[C@@H]1[C@@H]2[C@@H](O)C[C@@]2(C)[C@H]1CC[C@]2(O)C(=O)CO [Prednisolone] | 0.693 | 0.923 | -6.4 (inactive) | 0.38 (inactive)
Nc1nc(=O)c2nc(CNc3ccc(C(=O)N[C@@H](CCC(=O)O)C(=O)O)cc3)cnc2[nH]1 [Folic acid] | 0.994 | 0.627 | -5.35 (inactive) | -17.3 (inactive)
CC(=O)CC(c1ccccc1)c1c(O)c2ccccc2oc1=O (stereo not given) [Warfarin] | 0.617 | 0.623 | -6.64 (inactive) | -6.48 (inactive)
NNC(=O)c1ccncc1 [Isoniazid] | 0.85 | 0.914 | -1.03 (inactive) | 0.697 (inactive)
O=C(O)COCCN1CCN(C(c2ccccc2)c2ccc(Cl)cc2)CC1 (stereo not given) [Virlix] | 0.867 | 0.681 | -2.52 (inactive) | -8.81 (inactive)
Nc1ncn([C@@H]2O[C@H](CO)[C@@H](O)[C@H]2O)c(=O)n1 [Azacitidine] | 0.686 | 0.777 | 3.99 (inactive) | 12.8 (inactive)

Compound | fiber score / MBP score ([1]; 1 µM) | fiber score / MBP score ([1]; 5 µM) | myelination ([2]; 1 µM) | myelination ([2]; 5 µM)
CC(=O)N1CCN(c2ccc(OCC3COC(Cn4ccnc4)(c4ccc(Cl)cc4Cl)O3)cc2)CC1 (stereo not given) [Ketoconazole] | 0.468 | 0.267 | -0.358 (inactive) | -46.2 (inactive)
Cc1cc(NS(=O)(=O)c2ccc(N)cc2)no1 [Sulfamethoxazole] | 0.955 | 0.803 | -3.29 (inactive) | -5.03 (inactive)
CN(C)CCC(c1ccc(Cl)cc1)c1ccccn1 (stereo not given) [Chlorpheniramine] | 0.721 ± 0.13 | 0.471 ± 0.094 | -9.68 (inactive) | -17.7 (inactive)
CC(C)(C)NCC(O)c1cc(O)cc(O)c1 (stereo not given) [Terbutaline] | 0.31 | 0.251 | -15.9 (inactive) | -16.6 (inactive)
Oc1ccc(/C=C/c2cc(O)cc(O)c2)cc1 [Resveratrol] | 0.549 | 0.685 | -12 (inactive) | -13.3 (inactive)
C/C=C1\[C@H]2C=C(C)C[C@]1(N)c1ccc(=O)[nH]c1C2 [Huperzine A] | 1.07 | 0.872 | 8.16 (inactive) | -5.77 (inactive)
CC(c1cc2ccccc2s1)N(O)C(N)=O (stereo not given) [Zileuton] | 0.599 | 0.628 | -6.73 (inactive) | -19.1 (inactive)
CCOC(=O)O[C@]1(C(=O)OCCl)CC[C@H]2[C@@H]3CCC4=CC(=O)C=C[C@]4(C)[C@H]3[C@@H](O)C[C@@]21C [Loteprednol etabonate] | 0.604 | 0.881 | -14.2 (inactive) | -1.58 (inactive)
Nc1nc2c(ncn2COCCO)c(=O)[nH]1 [Acyclovir] | 0.568 | 1.1 | -11.9 (inactive) | 29.3 (inactive)
CN1CCN(CC/C=C2/c3ccccc3Sc3ccc(S(=O)(=O)N(C)C)cc32)CC1 [Thiothixene] | 0.826 | 1.29 | -6.05 (inactive) | 42.5 (inactive)
Cn1nnc2c(C(N)=O)ncn2c1=O [Temozolomide] | 0.532 | 0.773 | -29.3 (inactive) | -12.8 (inactive)
Cc1ccnc2c1NC(=O)c1cccnc1N2C1CC1 [Nevirapine] | 0.687 | 0.851 | -18.6 (inactive) | -6.68 (inactive)
S=c1[nH]cnc2nc[nH]c12 [Mercaptopurine] | 0.858 | 0.41 | -32.7 (inactive) | -50.2 (inactive)
CNCC[C@@H](Oc1ccccc1C)c1ccccc1 [Atomoxetine] | 0.774 | 0.721 | -18.6 (inactive) | -17.2 (inactive)
C#C[C@]1(O)CC[C@H]2[C@@H]3[C@H](C)CC4=C(CCC(=O)C4)[C@H]3CC[C@@]21C [Tibolone] | 0.647 | 0.773 | -17.1 (inactive) | -13.2 (inactive)
Nc1nc2ccc(Cl)cc2c2nc(-c3ccco3)nn12 | 0.556 | 0.773 | -37.8 (inactive) | -3.25 (inactive)
C[C@H](CCC(=O)O)[C@H]1CC[C@H]2[C@@H]3C(=O)C[C@@H]4CC(=O)CC[C@]4(C)[C@H]3CC(=O)[C@]12C [Dehydrocholic Acid] | 0.477 | 0.662 | -18.3 (inactive) | -14.2 (inactive)
COCCCC/C(=N\OCCN)c1ccc(C(F)(F)F)cc1 [Fluvoxamine] | 1.03 | 0.487 | -0.231 (inactive) | -9.1 (inactive)
NC(=O)c1cnccn1 [Pyrazinamide] | 0.64 | 0.862 | -16.4 (inactive) | -9.54 (inactive)
CC(C(=O)O)c1cccc(C(=O)c2ccccc2)c1 (stereo not given) [Ketoprofen] | 0.813 | 0.972 | -5.15 (inactive) | -3.55 (inactive)
CC(C)(S)[C@@H](N)C(=O)O [Penicillamine] | 0.988 | 0.926 | -2.14 (inactive) | -5.65 (inactive)
CN(C)CCC(c1ccc(Br)cc1)c1ccccn1 (stereo not given) [Brompheniramine] | 0.611 | 0.693 | -14.9 (inactive) | -12.4 (inactive)
CN1[C@@H](CC(=O)c2ccccc2)CCC[C@H]1C[C@H](O)c1ccccc1 [Lobeline] | 0.981 | 0.451 | 2.9 (inactive) | -19.7 (inactive)
OCc1cc(C(O)CNCCCCCCOCCCCc2ccccc2)ccc1O (stereo not given) [Salmeterol] | 0.225 | 0.0809 | -29.9 (inactive) | -37.6 (inactive)
OC(c1cc(C(F)(F)F)nc2c(C(F)(F)F)cccc12)C1CCCCN1 (stereo not given) [Mefloquine] | 0.726 | 0.574 | -11.1 (inactive) | -31.7 (inactive)
CCOC(=O)[C@H](CCc1ccccc1)N[C@@H](C)C(=O)N1CCC[C@H]1C(=O)O [Enalapril] | 0.732 | 0.734 | -22.3 (inactive) | -27.5 (inactive)
CCOC(=O)C1=C(C)NC(C)=C(C(=O)OC)C1c1cccc([N+](=O)[O-])c1 (stereo not given) [Nitrendipine] | 0.92 | 1.09 | -7.81 (inactive) | 1.09 (inactive)
